Consider 8 molecules from PubChem BioAssay (NCI).

Some test systems named below: NCI-H23 lung; NCI-H226 lung; NCI-H322M lung; HOP-62 NSCLC; NCI-H460 lung; HOP-92 NSCLC; NCI-H522 lung; A549/ATCC NSCLC; 786-0 renal; COLO 205 colon; DU-145 prostate; K-562 leukemia; MALME-3M melanoma; MDA-MB-231 breast; RXF 393 renal; SF-268 CNS; SF-295 CNS; SF-539 CNS; UACC-257 melanoma; M14 melanoma.
Test in all cases: NCI-60 one-dose screen, 48 h (100 = growth as untreated, 0 = no growth, -100 = all killed)
What all share (conditions): 10 µM unless noted

This is part of a sample that, as a whole, favours compounds with a hit. Of some 83,000 tested, about 20% had one in any assay.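 Negative percent growth values reflect cell death: -40 means 40% of the cells present at the start died, and -100 means all died.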 Unmarked numbers belong to inactive results. The source made the active and inactive calls. How the source made its calls: active means growth percent below 10; inactive means the rest.

As for `NC(=O)c1ccccc1OCC(=O)Nc1ccc(Cl)c(Cl)c1`, the growth was 104% in the assay with NCI-H23 lung; 96.3% in the assay with NCI-H226 lung; 96.8% with NCI-H322M lung; 96.8% with HOP-62 NSCLC; 100% with NCI-H460 lung; 88.7% in the assay with HOP-92 NSCLC. Moreover, the growth with NCI-H522 lung is 83.1%; with A549/ATCC NSCLC, 114%; in the assay on 786-0 renal, 109%; in the assay with COLO 205 colon, 105%; in the assay on DU-145 prostate, 114%; in the assay on K-562 leukemia, 91%. The growth in the assay on MALME-3M melanoma was 100%; with MDA-MB-231 breast, 96.1%; in the assay with RXF 393 renal it was 104%; in the assay with SF-268 CNS, 107%; with SF-295 CNS, 98.9%; in the assay on SF-539 CNS it was 85.1%. The growth in the assay with UACC-257 melanoma was 112%; in the assay with M14 melanoma it was 111%.

On to `C=C1C(=O)O[C@H]2[C@H]1CC/C(COC(=O)/C=C\C(=O)NCc1ccc(Cn3c(=O)sn(CCCCl)c3=O)cc1)=C\CC[C@@]1(C)O[C@@H]21`, for which the growth in the assay with NCI-H23 lung is 84.1%; in the assay on NCI-H226 lung, 92.9%; in the assay on NCI-H322M lung, 107%; in the assay with HOP-62 NSCLC, 87.7%; in the assay with NCI-H460 lung, 93.4%; with HOP-92 NSCLC it was 81.7%. The growth is -12% (active) with NCI-H522 lung; 92.7% in the assay on A549/ATCC NSCLC; 67.7% in the assay with 786-0 renal; 4.69% (active) in the assay with COLO 205 colon; 45.9% with DU-145 prostate; 26.7% in the assay with K-562 leukemia. In addition, the growth with MALME-3M melanoma was 49.6%; in the assay with MDA-MB-231 breast, 71.9%; in the assay with RXF 393 renal it was 86.9%; with SF-268 CNS, 93.5%; with SF-295 CNS, 99.4%; in the assay on SF-539 CNS, 79.9%. For the same molecule, the values for the growth in the assay on UACC-257 melanoma and in the assay with M14 melanoma were 68.9% and 40.4%, respectively.

Regarding `CCN(CC)C(=O)CC1=C(C)/C(=C/c2[nH]c(-c3ccc[nH]3)cc2OC)N=C1C`, the growth in the assay on NCI-H23 lung was 34%; in the assay with NCI-H226 lung, 20%; in the assay on NCI-H322M lung, 37.1%; in the assay with HOP-62 NSCLC it was 33.1%; with NCI-H460 lung, 9.17% (active); in the assay with HOP-92 NSCLC, -14.8% (active). In addition, the growth in the assay with NCI-H522 lung was 10.1%; with A549/ATCC NSCLC, 4.73% (active); with 786-0 renal, -13.3% (active); in the assay on COLO 205 colon it was 15.9%; in the assay on DU-145 prostate it was 34.8%; in the assay with K-562 leukemia it was 6.08% (active). The growth with MALME-3M melanoma is 1.07% (active); in the assay with MDA-MB-231 breast, -0.929% (active); in the assay with RXF 393 renal, 35.9%; in the assay on SF-268 CNS, 21.7%; in the assay on SF-295 CNS, -51.6% (active); in the assay on SF-539 CNS it was 20.6%. For the same molecule, the growth was 5.68% (active) in the assay with UACC-257 melanoma and -55.8% (active) with M14 melanoma.

`COC(=O)c1c2c(c(C)[n+]([O-])c1C)C(=O)C(NCc1ccccc1)=CC2=O`: the growth in the assay with NCI-H23 lung is 9.17% (active); in the assay on NCI-H226 lung, 73.3%; in the assay with NCI-H322M lung it was 7.15% (active); in the assay with HOP-62 NSCLC it was 67.1%; in the assay with NCI-H460 lung it was 11%; with HOP-92 NSCLC, 71.1%. For the same molecule, the growth in the assay with NCI-H522 lung is 28.8%; in the assay on A549/ATCC NSCLC it was 13.7%; in the assay with 786-0 renal, 60%; in the assay with COLO 205 colon, -9.35% (active); in the assay with DU-145 prostate it was 42.4%; in the assay with K-562 leukemia it was 24.4%. The growth was -77.8% (active) in the assay on MALME-3M melanoma; 10.6% in the assay on MDA-MB-231 breast; 3% (active) in the assay on RXF 393 renal; 28.3% in the assay with SF-268 CNS; 43.5% in the assay with SF-295 CNS; 8.86% (active) in the assay with SF-539 CNS. The growth in the assay with UACC-257 melanoma was -22% (active); with M14 melanoma, 9.18% (active).

As to `O=C1CCCC1[n+]1ccccc1` (stereo not given), the growth in the assay on NCI-H23 lung was 108%; in the assay with NCI-H226 lung it was 105%; with NCI-H322M lung, 93.6%; in the assay with HOP-62 NSCLC, 80.8%; in the assay with NCI-H460 lung it was 111%; in the assay on HOP-92 NSCLC, 97.4%. Further, the growth in the assay with NCI-H522 lung is 62.1%; in the assay with A549/ATCC NSCLC, 72.3%; in the assay with 786-0 renal, 82.2%; in the assay with COLO 205 colon it was 86.1%; with DU-145 prostate it was 105%; in the assay on K-562 leukemia, 108%. The growth in the assay on MALME-3M melanoma was 89.9%; in the assay with MDA-MB-231 breast, 105%; in the assay on RXF 393 renal, 121%; in the assay on SF-268 CNS, 95.2%; in the assay on SF-295 CNS, 95.1%; in the assay with SF-539 CNS, 82.6%. For the same molecule, the growth in the assay on UACC-257 melanoma was 79.2%; with M14 melanoma it was 95%.

Regarding `COCC(=O)Oc1cc(-c2ccc(C)cc2C)c(OC(=O)COC)c(-c2ccc(C)cc2C)c1`, the growth in the assay on NCI-H23 lung was 68.8%; in the assay with NCI-H226 lung it was 59.8%; in the assay on NCI-H322M lung, 79%; in the assay with HOP-62 NSCLC, 61.5%; in the assay on NCI-H460 lung it was 17.4%; in the assay with HOP-92 NSCLC it was 66.7%. Moreover, the growth was 30.9% in the assay on NCI-H522 lung; 43.7% with A549/ATCC NSCLC; 69.6% in the assay with 786-0 renal; 48.4% in the assay with COLO 205 colon; -16.9% (active) with DU-145 prostate; 40.8% in the assay with K-562 leukemia. Besides, the growth in the assay with MALME-3M melanoma was 85.3%; in the assay with MDA-MB-231 breast, 49.7%; in the assay on RXF 393 renal, 73.5%; in the assay on SF-268 CNS, 44.5%; in the assay on SF-295 CNS, 57.5%; in the assay on SF-539 CNS, 45.7%. Besides, the growth in the assay on UACC-257 melanoma is 71.2%; in the assay with M14 melanoma, 65.1%.

In the case of `Clc1ccc(-c2cc(-c3ccccc3)nc(N3CCN(CCCNc4ccnc5cc(Cl)ccc45)CC3)n2)cc1`, the growth in the assay on NCI-H23 lung was 69%; in the assay on NCI-H226 lung, 45.9%; in the assay with NCI-H322M lung, 28.2%; in the assay on HOP-62 NSCLC, 82.1%; in the assay on NCI-H460 lung, -12.8% (active); in the assay with HOP-92 NSCLC, 26.6%. Moreover, the growth with NCI-H522 lung was 9.55% (active); in the assay on A549/ATCC NSCLC it was 43.6%; in the assay on 786-0 renal, -73.2% (active); in the assay with COLO 205 colon, -54.2% (active); with DU-145 prostate, 19.2%; in the assay with K-562 leukemia it was -14.7% (active). Moreover, the growth is -32.8% (active) in the assay on MALME-3M melanoma; -51.7% (active) with MDA-MB-231 breast; -60.5% (active) with RXF 393 renal; 13.5% with SF-268 CNS; 39.6% in the assay with SF-295 CNS; -65.7% (active) with SF-539 CNS. For the same molecule, the growth is 39.2% with UACC-257 melanoma and -51.8% (active) with M14 melanoma.

As to `N#Cc1c(-c2cccc(Cl)c2)cc(-c2cccnc2)[nH]c1=O`, the growth is 85.6% with NCI-H23 lung; 87.9% in the assay on NCI-H226 lung; 94.4% in the assay on NCI-H322M lung; 69.5% with HOP-62 NSCLC; 96.3% with NCI-H460 lung; 80.2% with HOP-92 NSCLC. The growth in the assay on NCI-H522 lung is 76.1%; in the assay on A549/ATCC NSCLC it was 93%; in the assay on 786-0 renal, 96.7%; in the assay with COLO 205 colon, 93.4%; in the assay with DU-145 prostate, 94.9%; in the assay on K-562 leukemia, 43.9%. The growth in the assay with MALME-3M melanoma is 62.5%; in the assay with MDA-MB-231 breast it was 81.9%; with RXF 393 renal it was 100%; with SF-268 CNS it was 79.9%; in the assay on SF-295 CNS, 75.9%; in the assay on SF-539 CNS, 71.6%. Besides, the growth in the assay with UACC-257 melanoma was 68.2%; in the assay on M14 melanoma it was 54.2%.
